Measured values reported in PubChem BioAssay (NCI).
The panel holds about 79,000 compounds, 15% with a hit somewhere; the sample as a whole holds those more often. No stated cut-off is given here; in the data, active means growth inhibition above about 70%; inactive means the rest.

Tests used:
[1] = NCI Yeast Anticancer Drug Screen. Data for the rad50 strain (AID 155);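 further: 0% = growth of vehicle-only cultures of the same strain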; conditions: S. cerevisiae rad50 strain growth inhibition; at 50.0 µM; active compounds read high
Summary of the method: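 Growth of the mutant yeast was measured after compound exposure and referenced to vehicle-treated cultures.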

[2] = NCI Yeast Anticancer Drug Screen. Data for the mec2-1 strain (AID 157); conditions: S. cerevisiae mec2-1 strain, at 50.0 µM, active compounds read high
Summary of the method: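 Each compound was tested on mec2-1 yeast, a strain altered in DNA damage repair or cell cycle control. Growth inhibition is reported relative to vehicle.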

[3] = NCI Yeast Anticancer Drug Screen. Data for the sgs1 mgt1 strain (AID 161);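 further: 0% = growth of cultures given vehicle only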; conditions: S. cerevisiae sgs1 mgt1 strain, at 50.0 µM, active compounds read high
Summary of the method: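 Read-out: growth inhibition vs vehicle controls. Cells: mutant yeast strain deficient in DNA damage repair.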

[4] = NCI Yeast Anticancer Drug Screen. Data for the cln2 rad14 strain (AID 165);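 further: 0% = growth equal to vehicle treated cultures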; conditions: S. cerevisiae cln2 rad14 strain, at 50.0 µM, active compounds read high
Summary of the method: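 Test compounds were added to cln2 rad14 yeast cultures; inhibition of growth was then determined by comparison with vehicle treatment.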

[5] = NCI Yeast Anticancer Drug Screen. Data for the bub3 strain (AID 167); conditions: S. cerevisiae bub3 mutant strain, at 50.0 µM, active compounds read high
Summary of the method: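 Whole-cell yeast assay. The mutant strain was incubated with compounds, and growth inhibition was determined by comparison with vehicle-treated cells.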

[6] = NCI Yeast Anticancer Drug Screen. Data for the mlh1 rad18 strain (AID 175); conditions: S. cerevisiae mlh1 rad18 strain growth inhibition; at 50.0 µM; active compounds read high
Summary of the method: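 Inhibition values reflect reduced growth of mutant yeast versus vehicle-treated controls following compound exposure; the mutations affect DNA damage repair.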

Measured: growth inhibition

CSC(C1c2ccccc2N(C)C2=NC(=O)N(C)C(=O)C21Cl)S(=O)(=O)c1ccc(C)cc1 (stereo not given)
inactive: [1] 50.2% | [2] 12.2% | [3] 27.4% | [4] 35.7% | [5] 45.4% | [6] 51.3%

C=C(CC(=O)OC)C(=O)OC
inactive: [1] 12.3% | [2] -2.9% | [3] 8.45% | [4] 7.8% | [5] 4.15% | [6] 9.45%

Cc1ccc2nc(-c3ccc(N=NNc4ccc(-c5nc6ccc(C)c(S(=O)(=O)O)c6s5)cc4)cc3)sc2c1S(=O)(=O)O
inactive: [1] 23.5% | [2] 6.85% | [3] -9.7% | [4] 18.2% | [5] 12.3% | [6] 18.6%

CC(C)(C)C(=O)C(=O)O
inactive: [1] 19.9% | [2] -13.2% | [3] -3.7% | [4] 1.15% | [5] -8.5% | [6] 14.6%

COc1ccc2c(C)cc(N/N=C(\C)c3cn(C)n(-c4ccccc4)c3=O)nc2c1
inactive: [1] -2.25% | [2] -7.1% | [3] -5.95% | [4] 13.2% | [5] -1.8% | [6] 1.65%

O=C(O)/C1=C/CCC(C(=O)O)CCC1 (stereo not given)
inactive: [1] -4.15% | [2] -1.95% | [3] -7.35% | [4] -44.6% | [5] -12.5% | [6] 22.9%

Cn1c(=O)c2c(nc3n2C(CCl)CO3)n(C)c1=O (stereo not given)
inactive: [1] 40.5% | [2] 12.8% | [3] 7.75% | [4] 9.5% | [5] 34% | [6] 32.4%

O=C1C(/C=N\C(=S)NCc2ccccc2)=C(O)c2ccccc21
inactive: [1] -31.9% | [2] -30.2% | [3] -27.1% | [4] 15.7% | [5] -3.45% | [6] -7.05%

O=C(O)c1ccccc1C(=O)NCc1ccc(Cl)cc1Cl
inactive: [1] -3.75% | [2] 22.6% | [3] 21.4% | [4] -7.3% | [5] 19.9% | [6] 38.8%

O=C1/C(=N\N(C(=O)c2ccccc2)c2ccccc2)c2cccc3cccc1c23
inactive: [1] 11.8% | [2] 49% | [3] 20.4% | [4] 12.2% | [5] 24.9% | [6] 35.9%

Nc1ccccc1SC1CCCCC1O (stereo not given)
inactive: [1] -4.9% | [2] 2.2% | [3] -5.3% | [4] -8.2% | [5] 3.75% | [6] -7.15%

CCO/C=C1/N=C(Cc2ccccc2)OC1=O
inactive: [1] 18.4% | [2] -2.05% | [3] 7.65% | [4] 23.4% | [5] 3.65% | [6] 13%

C[C@]12CC[C@@H]3c4ccc(OCCCO)c([N+](=O)[O-])c4CC[C@H]3[C@@H]1CCC2=O
inactive: [1] 16.3% | [2] 6.8% | [3] 17.7% | [4] 12.4% | [5] -0.5% | [6] 16%

CCc1ncc(C)[nH]1
inactive: [1] 0.55% | [2] -13.8% | [3] -6.35% | [4] -0.15% | [5] -12.1% | [6] -8.8%

Cc1cc(N2CCCCC2)nc(N2CCCCC2)c1C#N
inactive: [1] -4.2% | [2] -20.2% | [3] 27.7% | [4] 14.6% | [5] 35.9% | [6] 13.8%

CCCn1c(C)nc2c(N)cc(C)cc21
inactive: [1] -5.9% | [2] -2.9% | [3] -6.05% | [4] -44.5% | [5] -1.5% | [6] -0.8%

COc1ccc(CCCc2cc3c(cc2OC)OCO3)cc1
inactive: [1] 5.6% | [2] -4.1% | [3] 15.5% | [4] -8.65% | [5] 35.6% | [6] 12.2%

CC(=O)Nc1ccc(Br)cc1C
inactive: [1] 25.1% | [2] 1.95% | [3] 2.25% | [4] -10.9% | [5] -2.4% | [6] 30.6%

CNC(=O)c1ccc(/C=C/c2c[nH]c3ccccc23)[n+](C)c1
inactive: [1] -24.9% | [2] -7.9% | [3] -9.05% | [4] -11.2% | [5] -2.65% | [6] -13.3%

CC(=O)[CH-]C(=O)c1ccccc1.CC(=O)[CH-]C(=O)c1ccccc1.CC[C@H](/C=C/C(C)[C@H]1CCC2[C@@H]3CC=C4C[C@@H]([O-])CC[C@]4(C)C3CC[C@@]21C)C(C)C.CC[O-].[Ti+4] (stereo not given in full)
inactive: [1] 8% | [2] -4.6% | [3] -2.45% | [4] -2.3% | [5] 5.3% | [6] -12.2%

ClC(Cl)C1OCCOCCO1
inactive: [1] -16.1% | [2] -9.65% | [3] -9.9% | [4] -57.8% | [5] -0.35% | [6] -5.8%

O=c1c2c(oc(=Nc3ccccc3)n1-c1ccccc1)CC1(CCCCC1)C2
inactive: [1] 5.45% | [2] 1.75% | [3] -0.1% | [4] -15.2% | [5] -10.9% | [6] -4.2%

NNc1cc(=O)[nH]c(N)n1
inactive: [1] -17.6% | [2] -18.6% | [3] -31.2% | [4] -19.1% | [5] -6.95% | [6] -29.9%

c1ccc2[nH]c3c(N=NC4=NCCN4)c4ccccc4c-3nc2c1
inactive: [1] -10.5% | [2] -56.2% | [3] 10.1% | [4] -5.85% | [5] -15.3% | [6] 12.8%

CCCCCCCCCCCCCCCCCCNC1=C(C)C(=O)C(NCCCCCCCCCCCCCCCCCC)=C(OCC)C1=O
inactive: [1] 2.7% | [2] -2.95% | [3] -0.85% | [4] -10.8% | [5] -1.2% | [6] -9.5%

Cc1cc(Br)ccc1Br
inactive: [1] 34.6% | [2] 19.3% | [3] -1.75% | [4] -36.4% | [5] -4.3% | [6] 8.6%

OC1(c2ccccc2)CC2C=CC1C2 (stereo not given)
inactive: [1] -5.9% | [2] 8.2% | [3] 8.05% | [4] 17.2% | [5] 15.3% | [6] 5.15%

C[N+]1=C(/C=C/Nc2ccc(Cl)cc2)C(C)(C)c2ccccc21
inactive: [1] -2.35% | [2] 6.2% | [3] -10.4% | [4] -2.55% | [5] -1.8% | [6] 9.5%

O=C1/C(=C2\CCc3ccccc32)Cc2ccccc21
inactive: [1] 14.1% | [2] 5.65% | [3] -4.2% | [4] -1.7% | [5] 34.6% | [6] 8.15%

On1ccc(N2CCOCC2)cc1=NC1CCCCC1
inactive: [1] 25.9% | [2] 14.9% | [3] 14.5% | [4] 17.6% | [5] 3.7% | [6] 25.7%

O=S(=O)(c1cccc(C(F)(F)F)c1)N(CCCCN(S(=O)(=O)c1cccc(C(F)(F)F)c1)S(=O)(=O)c1cccc(C(F)(F)F)c1)S(=O)(=O)c1cccc(C(F)(F)F)c1
inactive: [1] -13.8% | [2] -11.6% | [3] -20.7% | [4] -20.2% | [5] -19.2% | [6] -6.6%

CCOC(=O)C1SCSCC1=O (stereo not given)
inactive: [1] -1.1% | [2] -1.7% | [3] -5.55% | [4] -30.2% | [5] -20.6% | [6] 6%

Cc1c(C)n2c(=O)n(-c3ccccc3)c(=O)n2c1=O
inactive: [1] -38% | [2] -27.1% | [3] -5.55% | [4] -27.2% | [5] -7.75% | [6] -1.85%

Cc1ccc(P(=O)(O)O)cc1C
inactive: [1] -18.2% | [2] -7.3% | [3] 0.3% | [4] -2.1% | [5] -7.75% | [6] -10.4%

N#Cc1nc(-c2cc([N+](=O)[O-])cc([N+](=O)[O-])c2)oc1N
inactive: [1] -14.6% | [2] -10.6% | [3] -4.7% | [4] 1.8% | [5] 0.05% | [6] -8.6%

C[n+]1ccccc1/C=C/c1csc2ccccc12
inactive: [1] -0.85% | [2] 5.35% | [3] 4.75% | [4] -11.8% | [5] -0.6% | [6] -3.8%

CC(C)OC(=O)Nc1cccc(C(=O)O)c1
inactive: [1] -6.55% | [2] -6.55% | [3] -2.8% | [4] -14.5% | [5] -16.4% | [6] -0.85%

COC(=O)c1ccc(S(=O)(=O)O)cc1[N+](=O)[O-]
inactive: [1] 3.05% | [2] 11.9% | [3] 2.5% | [4] -11.2% | [5] 11.8% | [6] 24.4%

CC(C)(C)CC(C)(C)c1ccc(OCCOc2ccc(C(=O)NCCNC(=O)c3ccc4ccccc4c3O)cc2N)cc1
inactive: [1] -13% | [2] -5.25% | [3] 3.85% | [4] 26.4% | [5] -7.1% | [6] -16.6%

Nc1nc(N)c(N=Nc2ccc(S(=O)(=O)O)cc2)c(N)n1
inactive: [1] -5.35% | [2] -5.3% | [3] 4.25% | [4] -21.1% | [5] 2% | [6] 10.5%
